# High-throughput results deposited in PubChem by National Center for Advancing Translational Sciences (NCATS).
# Pf growth 96h = P. falciparum growth inhibition at 96 hours. Potency, µM (series often up to 28.7 µM), without a hit: at the highest dose activity change, negative = inhibition, actives largely listed as inhibitors. AID 504834. 6.9% of 320,000 active. P. falciparum luciferase reporter growth, 96 h; also: potency is read from the fitted curve at half-maximal effect; % is scaled to controls: 0 for no effect and ±100 for the full control effect
#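 Erythrocytes infected with luciferase-expressing P. falciparum were dispensed at 2% hematocrit and 0.05% parasitemia (final), then incubated with compounds 96 hours at 37 C in 5% CO2. Luminescence after detection reagent addition reported growth.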
# NS1 inh = influenza NS1 inhibition | 0.4% of 270,000 active | Potency, µM (titrated, usually from 46.1 µM), inactives show at the top dose activity, positive = more growth; calls by dose curve; also: potency is read from the fitted curve at half-maximal effect; actives are rising curves; nearly all actives have a fitted effect of over 50% in size
#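 A cell-based growth assay was used: compounds that relieve NS1-induced slow growth of budding yeast raise OD600. Assay medium was yeast nitrogen base with ammonium sulphate and -URA supplement, pH 6.0, with 2% galactose.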
# Pf growth 48h = P. falciparum growth inhibition at 48 hours (one generation); Potency, µM (doses to about 28.7 µM), without a hit: top-dose activity change, negative = inhibition, usual class: inhibitors; 5.9% of 310,000 active; P. falciparum luciferase growth in erythrocytes, 48 h; also: potency is read from the fitted curve at half-maximal effect; % is scaled to controls: 0 for no effect and ±100 for the full control effect
#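 Cell-based growth assay: transgenic P. falciparum expressing firefly luciferase, cultured in red cells within RPMI 1640 containing 0.5% w/v Albumax, 24 mM bicarbonate and gentamycin. A drop in luciferase activity indicates inhibition.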
# SARS PLP yeast = inhibitors of SARS-CoV papain-like protease in yeast; Potency, µM (titrated, usually from 32.9 µM), for the others: at the highest dose activity, positive = growth rescue, usual class: activators; 0.19% of 330,000 active; S. cerevisiae expressing SARS-CoV PLpro, growth rescue; AID 485353; calls by dose curve; also: potency is read from the fitted curve at half-maximal effect; 0% is about no effect; nearly all actives have a fitted effect of over 55% in size
# Shiga inhibitor = Shiga toxin inhibition; Vero cells, Shiga toxin protein synthesis inhibition reporter; inhibition, % at 38.7 µM; 9.2% of 290,000 active; in the data active = inhibition mostly above about 28%, no sharp cut-off; inactive = mostly below about 43%; also: 0% is about no effect
# CHX counter = affects cycloheximide protein synthesis inhibition readout, counter-screen; cell reporter, cycloheximide protein synthesis inhibition counterscreen; max response, %; 12% of 300,000 active; in the data active = max response mostly above about 13%, no sharp cut-off; inactive = mostly below about 14%; also: read at 38.3 µM for the half of the compounds with a filed dose; 0% is about no effect
# Starred values were filed as active, the others as inactive; ? = inconclusive; / = not tested or not shown. An excerpt weighted towards active compounds, which were near 21% of everything screened. Unless noted, calls follow the shape of the dose curve; as a rule, active = well fitted inhibition curve with a large enough effect; inconclusive = small, poorly fitted or top-dose-only effect, or another doubt; inactive = no such curve, though single readings can be large or run the other way.
SMILES,Pf growth 96h,NS1 inh,Pf growth 48h,SARS PLP yeast,Shiga inhibitor,CHX counter
CCSCCOC(=O)C1=C(C)NC(=O)NC1c1ccc2c(c1)OCO2 (stereo not given),-0.3%,3.9%,/,21.7%,-9.7,-3.3
NC(=S)N/N=C/c1ccc(-c2cccc([N+](=O)[O-])c2)o1,?,-1.1%,?,14.5%,34.1,14.1*
CN(CC(=O)NCCc1ccc(S(N)(=O)=O)cc1)S(=O)(=O)c1cccc2nsnc12,22.7%,11.8%,31.6%,0.9%,-8.0,12.2
CC(C)(C)c1cc(C(=O)Nc2ccc(F)cc2)n(Cc2ccc(F)cc2)n1,11.7µM*,-31.2%,10.4µM*,-13.5%,43.4*,26.2*
COCCn1c(SCc2ccc(OC)c(F)c2)nnc1-c1ccncc1,-5.5%,7.9%,0.1%,4.4%,4.6,-3.2
Cc1cc(C(=O)CCl)c(C)n1CCc1ccccc1,-25.7%,/,-12.7%,8.7%,15.1,7.9
CS(=O)(=O)Nc1cccc(C2=NN(C(=O)c3ccco3)C(c3cccs3)C2)c1 (stereo not given),-13.1%,6.6%,?,6.3%,4.3,-2.0
O=C(COc1cccc(Oc2ccccc2)c1)Nc1ncccn1,14.8%,-37.5%,12.8%,-12.6%,29.3*,13.8*
CCOc1ccc(NS(=O)(=O)c2csc(C(N)=O)c2)cc1,1.2%,1.8%,1.85µM*,0.9%,9.4,1.4
Cc1n[nH]c(=O)nc1N/N=C/c1ccco1,-15.8%,/,?,-8.6%,28.3*,11.1
Cc1cccc(NS(=O)(=O)c2cccc(C(=O)N3CCN(S(=O)(=O)c4ccccc4)CC3)c2)c1,11.7µM*,/,?,-24.7%,/,/
C=CC[C@H](CC(=O)N(CCO)Cc1ccccc1)C(=O)NCCOC(=O)[C@H](CC=C)CC(=O)OC(C)(C)C,/,/,/,2.4%,/,/
N#CC1=C(Nc2ccccc2)SC=C(c2ccc(Cl)c(Cl)c2)N=C1N1CCOCC1,?,10.4%,13.1µM*,1.5%,-3.7,6.7
CC(C)(C)OC(=O)C[C@H]1C/C=C\C[C@H](CC(=O)N(CCO)Cc2ccccc2)C(=O)NC[C@H](c2ccccc2)OC1=O,/,/,/,-5.6%,/,/
CC(C)Nc1ccc(Nc2ccnc3cc4ccccc4cc23)cc1,0.586µM*,-9.3%,0.522µM*,-1.3%,9.3,8.9
O=S1(=O)N=C(N/N=C/c2cccs2)c2ccccc21,13.1µM*,-10.0%,?,-2.8%,-1.8,-0.5
O=C(N/N=C/C=C/c1ccccc1)c1cccnc1,0.0%,1.9%,0.0%,0.6%,29.9*,-1.2
COc1ccccc1Nc1n[nH]c(=S)s1,18.3%,/,11.4%,2.2%,1.5,-2.9
COc1ccccc1N=C1NC(=O)/C(=C/c2ccc(N(C)C)cc2)S1,?,-8.2%,0.0928µM*,-7.4%,56.1*,40.8*
O=Cc1c(-c2ccc(F)cc2)nc2ccccn12,-21.3%,/,78.7%,-0.9%,31.7,26.2
COc1ccc(-c2csc(NC(=O)Nc3ccccc3)n2)cc1,-3.1%,3.3%,/,4.9%,41.2,8.3
Cc1ccc(S(=O)(=O)n2ccc(-c3cccc(OCc4c(F)cccc4Cl)c3)n2)cc1,0.738µM*,25.6%,3.7µM*,?,33.0,-1.8
CCOc1cc(NS(=O)(=O)c2ccc(NC(C)=O)cc2)c(OCC)cc1NC(=O)c1cccs1,4.6%,-0.1%,-4.0%,12.9%,-1.0,-1.3
O=C(NCc1ccco1)C(c1ccccc1)N(Cc1ccccc1)C(=O)Cn1nnc2ccccc21 (stereo not given),9.28µM*,6.7%,-22.1%,-3.7%,40.1,17.6*
Cc1ccccc1-n1c(=O)/c(=C\c2ccco2)s/c1=C(/C#N)C(=O)Nc1ccccc1,9.7%,14.2%,1.47µM*,?,-2.8,8.0
COc1cc(OC)cc(-c2nc(-c3ccccc3OC)no2)c1,9.2%,4.1%,27.4%,-16.3%,31.2,4.5
O=C(NCc1cccnc1)/C(=C\c1ccc(-c2ccc(Cl)c(Cl)c2)o1)S(=O)(=O)c1ccccc1,?,?,?,-21.0%,-24.4,-15.8
CC(C)CCNC(=O)c1ccc(OC2CCN(S(=O)(=O)N(C)C)CC2)cc1,-28.4%,-4.0%,-24.4%,-0.9%,42.9,39.8*
Cc1ccc(C(C(=O)NC(C)(C)C)N(CCCN2CCOCC2)C(=O)c2ccc(-c3ccccc3)[nH]2)o1 (stereo not given),23.2%,0.6%,-0.2%,6.3%,-5.9,-5.0
